# Source: publication PMC7862700, “An all-to-all approach to the identification of sequence-specific readers for epigenetic DNA modifications on cytosine”
# Key:
# Test in all cases: DAPPL (digital affinity profiling via proximity ligation, sequencing); 10 mM Tris-HCl pH 7.5, 50 mM NaCl, 1 mM DTT, 4% glycerol, room temperature, 30 min; GST-TFs on glutathione beads, 16-mer random dsDNA library, 0.1% formaldehyde crosslink after washing; high values mean tight binding
# [1] = target: T1, FLI1 (Homo sapiens, UniProt Q01543 1-452); conditions: protein: recombinant; tags: N-terminal GST; dsDNA, one strand shown
# T1 sequence: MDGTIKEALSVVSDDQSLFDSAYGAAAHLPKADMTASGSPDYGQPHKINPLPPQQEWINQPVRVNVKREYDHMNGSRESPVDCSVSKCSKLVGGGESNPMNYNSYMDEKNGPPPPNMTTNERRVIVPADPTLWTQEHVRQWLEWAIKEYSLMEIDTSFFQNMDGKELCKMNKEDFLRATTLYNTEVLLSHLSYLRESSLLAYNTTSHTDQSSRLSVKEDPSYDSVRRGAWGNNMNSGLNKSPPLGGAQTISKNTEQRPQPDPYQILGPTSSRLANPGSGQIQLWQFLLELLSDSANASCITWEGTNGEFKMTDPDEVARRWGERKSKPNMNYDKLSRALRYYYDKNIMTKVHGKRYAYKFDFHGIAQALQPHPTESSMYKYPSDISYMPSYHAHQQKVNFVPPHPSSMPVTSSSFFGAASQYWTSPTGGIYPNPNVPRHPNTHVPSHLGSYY
# Method in brief: (§1)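 Pools were built from human transcription factors expressed in yeast as GST fusions, captured on glutathione beads and DNA-barcoded, along with a tag-only sample. Incubation with 200 nmole of a 16-mer random double-stranded DNA library lasted 30 min at room temperature in Tris/NaCl/DTT/glycerol buffer, and was followed by washing, 0.1% formaldehyde crosslinking, proximity ligation, PCR amplification and Illumina NextSeq500 sequencing. Binding signal is the quotient of each hexamer's read frequency for a factor and its frequency for the tag-only sample.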
# [2] = target: T2, ELK1 (Homo sapiens, UniProt P19419 1-428); conditions: protein: recombinant; tags: N-terminal GST; dsDNA, one strand shown
# T2 sequence: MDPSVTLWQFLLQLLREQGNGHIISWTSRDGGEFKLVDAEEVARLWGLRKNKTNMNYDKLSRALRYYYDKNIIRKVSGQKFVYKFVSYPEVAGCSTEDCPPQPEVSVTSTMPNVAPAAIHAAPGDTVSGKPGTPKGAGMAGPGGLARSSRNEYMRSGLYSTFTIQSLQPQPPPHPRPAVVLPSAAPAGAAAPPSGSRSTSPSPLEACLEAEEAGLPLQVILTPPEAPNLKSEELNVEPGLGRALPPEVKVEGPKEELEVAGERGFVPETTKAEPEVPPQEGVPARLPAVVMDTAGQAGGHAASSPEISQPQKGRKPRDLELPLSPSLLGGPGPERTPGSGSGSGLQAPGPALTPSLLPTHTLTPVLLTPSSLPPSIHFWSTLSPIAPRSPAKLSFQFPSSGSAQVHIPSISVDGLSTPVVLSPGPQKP
# Method in brief: as §1
# [3] = target: T3, GABPA (Homo sapiens, UniProt Q06546 1-454); conditions: protein: recombinant; tags: N-terminal GST; dsDNA, one strand shown
# T3 sequence: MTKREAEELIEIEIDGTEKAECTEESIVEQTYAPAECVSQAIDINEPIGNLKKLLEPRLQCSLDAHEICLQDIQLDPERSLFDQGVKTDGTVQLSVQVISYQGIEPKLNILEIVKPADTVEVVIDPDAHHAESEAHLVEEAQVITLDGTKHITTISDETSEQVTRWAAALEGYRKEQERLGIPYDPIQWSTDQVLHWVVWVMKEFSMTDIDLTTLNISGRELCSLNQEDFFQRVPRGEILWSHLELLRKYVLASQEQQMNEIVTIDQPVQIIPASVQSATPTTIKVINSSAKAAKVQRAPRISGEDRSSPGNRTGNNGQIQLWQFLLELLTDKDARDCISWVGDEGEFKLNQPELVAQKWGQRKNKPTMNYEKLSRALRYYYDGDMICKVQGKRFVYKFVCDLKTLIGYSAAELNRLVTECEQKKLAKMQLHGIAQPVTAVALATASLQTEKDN
# Method in brief: as §1
# [4] = target: T4, ERG (Homo sapiens, UniProt P11308 1-479); conditions: protein: recombinant; tags: N-terminal GST; dsDNA, one strand shown
# T4 sequence: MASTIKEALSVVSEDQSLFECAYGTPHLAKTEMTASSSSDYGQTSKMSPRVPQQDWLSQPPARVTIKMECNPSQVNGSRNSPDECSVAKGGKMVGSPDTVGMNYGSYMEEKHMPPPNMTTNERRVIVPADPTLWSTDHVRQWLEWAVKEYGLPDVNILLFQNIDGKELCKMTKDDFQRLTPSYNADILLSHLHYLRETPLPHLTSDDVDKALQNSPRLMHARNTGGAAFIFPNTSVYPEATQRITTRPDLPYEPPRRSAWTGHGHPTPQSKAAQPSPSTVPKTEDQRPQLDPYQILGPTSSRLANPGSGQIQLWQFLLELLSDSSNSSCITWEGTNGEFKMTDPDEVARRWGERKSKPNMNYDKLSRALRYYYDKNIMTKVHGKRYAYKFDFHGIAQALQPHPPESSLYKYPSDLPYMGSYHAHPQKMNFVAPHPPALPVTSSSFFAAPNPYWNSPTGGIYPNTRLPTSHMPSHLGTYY
# Method in brief: as §1
# [5] = target: ELF1 (Homo sapiens, UniProt P32519 1-619); conditions: protein: recombinant; tags: N-terminal GST; dsDNA, one strand shown
# Method in brief: as §1
# [6] = target: T5, EHF (Homo sapiens, UniProt Q9NZC4 1-300); conditions: protein: recombinant; tags: N-terminal GST; dsDNA, one strand shown
# T5 sequence: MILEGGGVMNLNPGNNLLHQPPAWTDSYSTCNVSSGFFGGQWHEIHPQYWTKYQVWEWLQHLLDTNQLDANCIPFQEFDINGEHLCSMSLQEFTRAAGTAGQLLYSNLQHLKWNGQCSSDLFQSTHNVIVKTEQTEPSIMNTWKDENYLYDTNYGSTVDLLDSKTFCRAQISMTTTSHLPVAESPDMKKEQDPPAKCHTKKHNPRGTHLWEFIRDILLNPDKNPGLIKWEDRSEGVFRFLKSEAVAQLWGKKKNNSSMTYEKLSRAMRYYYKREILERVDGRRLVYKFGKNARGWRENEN
# Method in brief: as §1
# [7] = target: SPI1 (Homo sapiens, UniProt P17947 1-270); conditions: protein: recombinant; tags: N-terminal GST; dsDNA, one strand shown
# Method in brief: as §1
# [8] = target: SPIB (Homo sapiens, UniProt Q01892 1-262); conditions: protein: recombinant; tags: N-terminal GST; dsDNA, one strand shown
# Method in brief: as §1
# [9] = target: T6, ELK3 (Homo sapiens, UniProt P41970 1-407); conditions: protein: recombinant; tags: N-terminal GST; dsDNA, one strand shown
# T6 sequence: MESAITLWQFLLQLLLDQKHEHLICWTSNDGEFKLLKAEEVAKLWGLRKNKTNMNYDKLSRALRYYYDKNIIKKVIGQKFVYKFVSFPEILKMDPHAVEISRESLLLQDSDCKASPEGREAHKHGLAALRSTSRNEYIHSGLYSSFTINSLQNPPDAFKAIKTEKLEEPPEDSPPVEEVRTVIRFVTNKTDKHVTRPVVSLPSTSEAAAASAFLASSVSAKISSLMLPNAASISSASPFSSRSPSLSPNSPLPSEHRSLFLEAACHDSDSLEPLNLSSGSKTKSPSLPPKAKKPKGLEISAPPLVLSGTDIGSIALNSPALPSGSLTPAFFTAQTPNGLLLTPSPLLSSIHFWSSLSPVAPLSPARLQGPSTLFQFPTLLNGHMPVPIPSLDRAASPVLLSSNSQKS
# Method in brief: as §1
# [10] = target: T7, FEV (Homo sapiens, UniProt Q99581 1-238); conditions: protein: recombinant; tags: N-terminal GST; dsDNA, one strand shown
# T7 sequence: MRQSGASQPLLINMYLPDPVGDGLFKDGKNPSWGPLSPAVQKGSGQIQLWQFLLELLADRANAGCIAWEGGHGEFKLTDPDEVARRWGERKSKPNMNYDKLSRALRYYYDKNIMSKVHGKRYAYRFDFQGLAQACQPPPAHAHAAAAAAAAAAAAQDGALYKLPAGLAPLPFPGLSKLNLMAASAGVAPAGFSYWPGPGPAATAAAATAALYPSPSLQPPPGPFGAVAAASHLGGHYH
# Method in brief: as §1
# [11] = target: ETV5 (Homo sapiens, UniProt P41161 1-510); conditions: protein: recombinant; tags: N-terminal GST; dsDNA, one strand shown
# Method in brief: as §1
# [12] = target: HSF1 (Homo sapiens, UniProt Q00613 1-529); conditions: protein: recombinant; tags: N-terminal GST; chain copies: 3; dsDNA, one strand shown
# Method in brief: as §1
# [13] = target: T8, SPIC (Homo sapiens, UniProt Q8N5J4 1-248); conditions: protein: recombinant; tags: N-terminal GST; dsDNA, one strand shown
# T8 sequence: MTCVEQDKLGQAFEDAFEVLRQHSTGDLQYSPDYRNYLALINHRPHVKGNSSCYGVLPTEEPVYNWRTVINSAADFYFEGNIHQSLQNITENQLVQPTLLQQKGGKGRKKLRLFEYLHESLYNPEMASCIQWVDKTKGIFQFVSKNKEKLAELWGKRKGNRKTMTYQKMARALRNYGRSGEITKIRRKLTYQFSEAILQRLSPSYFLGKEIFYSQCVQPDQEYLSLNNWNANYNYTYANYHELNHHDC
# Method in brief: as §1
# [14] = target: ELF4 (Homo sapiens, UniProt Q99607 1-663); conditions: protein: recombinant; tags: N-terminal GST; dsDNA, one strand shown
# Method in brief: as §1
# [15] = target: T9, ELK4 (Homo sapiens, UniProt P28324-2 1-405); conditions: protein: recombinant; tags: N-terminal GST; dsDNA, one strand shown
# T9 sequence: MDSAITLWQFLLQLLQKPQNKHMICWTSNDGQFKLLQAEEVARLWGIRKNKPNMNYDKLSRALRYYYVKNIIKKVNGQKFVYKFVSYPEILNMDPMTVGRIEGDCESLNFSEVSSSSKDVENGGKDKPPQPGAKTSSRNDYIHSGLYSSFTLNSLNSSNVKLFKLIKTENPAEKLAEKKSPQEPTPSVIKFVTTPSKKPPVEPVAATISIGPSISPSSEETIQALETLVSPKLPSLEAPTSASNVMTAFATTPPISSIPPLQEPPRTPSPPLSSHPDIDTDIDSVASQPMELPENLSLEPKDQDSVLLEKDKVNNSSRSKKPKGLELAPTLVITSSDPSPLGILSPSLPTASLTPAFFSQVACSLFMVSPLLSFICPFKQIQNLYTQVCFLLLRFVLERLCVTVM
# Method in brief: as §1
# [16] = target: T10, ETV2 (Homo sapiens, UniProt O00321 1-342); conditions: protein: recombinant; tags: N-terminal GST; dsDNA, one strand shown
# T10 sequence: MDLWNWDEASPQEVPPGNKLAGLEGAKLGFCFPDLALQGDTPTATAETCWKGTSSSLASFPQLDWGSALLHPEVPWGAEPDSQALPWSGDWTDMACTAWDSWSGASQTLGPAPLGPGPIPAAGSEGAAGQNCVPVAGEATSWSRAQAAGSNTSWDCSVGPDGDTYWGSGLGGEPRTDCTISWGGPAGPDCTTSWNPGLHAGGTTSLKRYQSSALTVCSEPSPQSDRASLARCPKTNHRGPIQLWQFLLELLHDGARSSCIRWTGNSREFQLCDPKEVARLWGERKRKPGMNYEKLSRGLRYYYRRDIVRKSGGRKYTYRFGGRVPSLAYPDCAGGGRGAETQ
# Method in brief: as §1
# [17] = target: T11, ELF3 (Homo sapiens, UniProt P78545 1-371); conditions: protein: recombinant; tags: N-terminal GST; dsDNA, one strand shown
# T11 sequence: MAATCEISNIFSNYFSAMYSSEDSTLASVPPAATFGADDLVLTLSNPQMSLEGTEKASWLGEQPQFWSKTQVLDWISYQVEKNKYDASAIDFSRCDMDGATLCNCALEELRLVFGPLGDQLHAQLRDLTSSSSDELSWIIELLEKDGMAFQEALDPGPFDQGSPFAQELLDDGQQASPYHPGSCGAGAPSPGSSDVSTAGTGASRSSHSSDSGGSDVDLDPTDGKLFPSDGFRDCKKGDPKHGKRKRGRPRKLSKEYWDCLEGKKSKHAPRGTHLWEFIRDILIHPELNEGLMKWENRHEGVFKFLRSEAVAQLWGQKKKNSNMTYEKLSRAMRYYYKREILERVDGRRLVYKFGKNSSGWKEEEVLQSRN
# Method in brief: as §1
# [18] = target: CRX (Homo sapiens, UniProt O43186 1-299); conditions: protein: recombinant; tags: N-terminal GST; dsDNA, one strand shown
# Method in brief: as §1
# [19] = target: ETV1 (Homo sapiens, UniProt P50549 1-477); conditions: protein: recombinant; tags: N-terminal GST; dsDNA, one strand shown
# Method in brief: as §1
# SPIB, sequence (Q01892 whole entry): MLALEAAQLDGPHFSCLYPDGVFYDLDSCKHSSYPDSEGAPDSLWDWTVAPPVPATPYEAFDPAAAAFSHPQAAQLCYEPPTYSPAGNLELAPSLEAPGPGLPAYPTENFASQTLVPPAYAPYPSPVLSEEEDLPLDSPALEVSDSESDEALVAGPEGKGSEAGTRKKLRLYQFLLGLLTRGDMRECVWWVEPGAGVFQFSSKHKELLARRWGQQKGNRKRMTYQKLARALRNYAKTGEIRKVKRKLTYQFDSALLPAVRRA
# CRX, sequence (O43186 whole entry): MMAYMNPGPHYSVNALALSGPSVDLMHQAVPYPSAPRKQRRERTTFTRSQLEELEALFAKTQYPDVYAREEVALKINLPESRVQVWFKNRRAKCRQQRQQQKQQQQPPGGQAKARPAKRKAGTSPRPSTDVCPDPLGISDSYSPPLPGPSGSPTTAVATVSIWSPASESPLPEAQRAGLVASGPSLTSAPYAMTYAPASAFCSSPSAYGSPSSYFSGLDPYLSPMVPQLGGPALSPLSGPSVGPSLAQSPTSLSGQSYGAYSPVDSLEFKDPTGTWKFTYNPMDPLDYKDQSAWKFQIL
# ELF1, sequence (P32519 whole entry): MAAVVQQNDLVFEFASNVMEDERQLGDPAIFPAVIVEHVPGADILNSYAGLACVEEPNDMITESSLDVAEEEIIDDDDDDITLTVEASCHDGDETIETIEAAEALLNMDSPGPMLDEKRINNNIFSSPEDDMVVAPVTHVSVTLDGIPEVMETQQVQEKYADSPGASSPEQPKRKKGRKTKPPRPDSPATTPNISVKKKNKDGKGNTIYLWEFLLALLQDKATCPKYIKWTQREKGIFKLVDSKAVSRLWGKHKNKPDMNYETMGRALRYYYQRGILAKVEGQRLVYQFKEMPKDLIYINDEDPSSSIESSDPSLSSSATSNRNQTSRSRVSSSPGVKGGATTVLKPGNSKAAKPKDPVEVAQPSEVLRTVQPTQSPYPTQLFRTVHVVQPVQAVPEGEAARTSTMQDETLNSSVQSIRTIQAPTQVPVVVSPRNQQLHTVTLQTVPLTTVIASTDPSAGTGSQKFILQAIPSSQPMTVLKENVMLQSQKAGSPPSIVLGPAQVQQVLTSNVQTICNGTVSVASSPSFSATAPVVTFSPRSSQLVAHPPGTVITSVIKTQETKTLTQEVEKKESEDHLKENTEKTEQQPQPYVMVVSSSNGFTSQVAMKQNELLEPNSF
# ETV1, sequence (P50549 whole entry): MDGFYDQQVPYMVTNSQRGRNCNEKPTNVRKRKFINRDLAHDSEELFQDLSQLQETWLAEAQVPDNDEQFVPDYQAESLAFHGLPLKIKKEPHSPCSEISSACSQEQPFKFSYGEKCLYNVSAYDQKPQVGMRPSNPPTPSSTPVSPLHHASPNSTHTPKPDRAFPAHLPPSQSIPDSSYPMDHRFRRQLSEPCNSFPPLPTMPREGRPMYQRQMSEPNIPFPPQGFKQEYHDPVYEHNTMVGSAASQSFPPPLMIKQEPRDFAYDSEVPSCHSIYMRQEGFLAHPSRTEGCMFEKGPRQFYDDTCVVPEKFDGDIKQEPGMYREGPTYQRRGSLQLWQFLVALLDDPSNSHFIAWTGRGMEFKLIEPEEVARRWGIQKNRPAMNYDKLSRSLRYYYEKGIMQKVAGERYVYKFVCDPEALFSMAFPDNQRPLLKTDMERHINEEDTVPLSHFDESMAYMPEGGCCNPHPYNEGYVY
# ETV5, sequence (P41161 whole entry): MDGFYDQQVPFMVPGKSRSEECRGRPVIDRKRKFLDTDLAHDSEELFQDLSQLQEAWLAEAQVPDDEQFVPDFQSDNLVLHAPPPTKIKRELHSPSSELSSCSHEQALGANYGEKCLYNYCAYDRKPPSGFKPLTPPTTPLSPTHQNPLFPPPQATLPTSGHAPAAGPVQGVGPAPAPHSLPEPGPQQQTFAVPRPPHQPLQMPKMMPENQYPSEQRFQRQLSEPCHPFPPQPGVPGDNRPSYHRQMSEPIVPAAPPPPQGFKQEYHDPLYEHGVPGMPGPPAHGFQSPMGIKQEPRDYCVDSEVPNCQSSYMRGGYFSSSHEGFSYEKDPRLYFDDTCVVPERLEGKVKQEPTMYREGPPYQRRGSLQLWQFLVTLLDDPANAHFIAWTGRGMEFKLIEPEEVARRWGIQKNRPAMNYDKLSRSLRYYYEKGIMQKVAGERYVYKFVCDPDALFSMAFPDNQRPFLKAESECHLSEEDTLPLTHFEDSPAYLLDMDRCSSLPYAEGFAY
# ELF4, sequence (Q99607 whole entry): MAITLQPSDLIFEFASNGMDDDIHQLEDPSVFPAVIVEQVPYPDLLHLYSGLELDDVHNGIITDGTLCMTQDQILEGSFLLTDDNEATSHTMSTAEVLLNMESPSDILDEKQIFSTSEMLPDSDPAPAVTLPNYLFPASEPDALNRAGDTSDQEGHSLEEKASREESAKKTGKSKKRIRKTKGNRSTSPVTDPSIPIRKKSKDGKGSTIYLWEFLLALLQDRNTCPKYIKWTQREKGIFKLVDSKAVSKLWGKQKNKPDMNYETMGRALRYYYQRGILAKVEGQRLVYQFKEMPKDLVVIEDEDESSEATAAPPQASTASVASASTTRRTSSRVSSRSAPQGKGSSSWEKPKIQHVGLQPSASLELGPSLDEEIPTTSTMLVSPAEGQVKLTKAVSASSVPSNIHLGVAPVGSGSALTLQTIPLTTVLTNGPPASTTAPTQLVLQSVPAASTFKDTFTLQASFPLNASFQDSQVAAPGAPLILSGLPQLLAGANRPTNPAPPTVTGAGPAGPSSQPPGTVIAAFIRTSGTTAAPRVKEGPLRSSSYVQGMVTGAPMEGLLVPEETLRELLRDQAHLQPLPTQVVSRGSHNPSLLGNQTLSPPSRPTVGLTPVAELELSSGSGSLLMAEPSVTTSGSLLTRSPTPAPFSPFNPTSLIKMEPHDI
# HSF1, sequence (Q00613 whole entry): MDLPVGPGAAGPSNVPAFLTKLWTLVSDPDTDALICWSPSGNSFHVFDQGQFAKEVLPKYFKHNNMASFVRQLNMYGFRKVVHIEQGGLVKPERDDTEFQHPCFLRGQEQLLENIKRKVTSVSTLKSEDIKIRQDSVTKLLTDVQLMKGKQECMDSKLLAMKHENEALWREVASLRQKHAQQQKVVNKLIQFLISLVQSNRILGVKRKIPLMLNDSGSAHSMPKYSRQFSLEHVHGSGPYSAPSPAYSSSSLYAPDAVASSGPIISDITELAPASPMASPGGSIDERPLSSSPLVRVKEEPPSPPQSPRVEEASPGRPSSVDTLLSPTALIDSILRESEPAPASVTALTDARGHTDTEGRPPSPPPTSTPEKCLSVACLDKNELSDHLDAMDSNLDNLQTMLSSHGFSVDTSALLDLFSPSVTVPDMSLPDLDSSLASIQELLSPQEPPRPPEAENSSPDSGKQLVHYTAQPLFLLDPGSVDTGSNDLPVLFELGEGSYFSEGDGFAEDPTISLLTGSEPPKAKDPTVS
sequence,measurement,setting,value
CCGAAC,binding signal,[1],"1.26 fold enrichment (6-mer frequency, TF over GST control)"
same,binding signal,[2],"1.21 fold enrichment (6-mer frequency, TF over GST control)"
same,binding signal,[3],"1.29 fold enrichment (6-mer frequency, TF over GST control)"
same,binding signal,[4],"1.21 fold enrichment (6-mer frequency, TF over GST control)"
same,binding signal,[5],"1.26 fold enrichment (6-mer frequency, TF over GST control)"
same,binding signal,[6],"1.32 fold enrichment (6-mer frequency, TF over GST control)"
same,binding signal,[7],"1.25 fold enrichment (6-mer frequency, TF over GST control)"
same,binding signal,[8],"1.2 fold enrichment (6-mer frequency, TF over GST control)"
same,binding signal,[9],"1.33 fold enrichment (6-mer frequency, TF over GST control)"
same,binding signal,[10],"1.25 fold enrichment (6-mer frequency, TF over GST control)"
same,binding signal,[11],"1.27 fold enrichment (6-mer frequency, TF over GST control)"
same,binding signal,[12],"1.54 fold enrichment (6-mer frequency, TF over GST control)"
same,binding signal,[13],"1.32 fold enrichment (6-mer frequency, TF over GST control)"
same,binding signal,[14],"1.26 fold enrichment (6-mer frequency, TF over GST control)"
same,binding signal,[15],"1.25 fold enrichment (6-mer frequency, TF over GST control)"
same,binding signal,[16],"1.36 fold enrichment (6-mer frequency, TF over GST control)"
same,binding signal,[17],"1.25 fold enrichment (6-mer frequency, TF over GST control)"
same,binding signal,[18],"1.17 fold enrichment (6-mer frequency, TF over GST control)"
same,binding signal,[19],"1.19 fold enrichment (6-mer frequency, TF over GST control)"
